ChEMBL document CHEMBL1201862, “PubChem BioAssay data set” (2004)
Among all 400,000 compounds or so, about 2,100 (0.53%) were called active. Roughly 14% stayed inconclusive and do not appear here. The rule behind the calls is not given here. The full list was thinned out, with actives kept by preference.

The compounds below were run against Ataxin-2 (Homo sapiens) (UniProt Q99700) (assay: qHTS for Inhibitors of ATXN expression.).
Chain of Ataxin-2 (Homo sapiens) (Q99700 whole entry): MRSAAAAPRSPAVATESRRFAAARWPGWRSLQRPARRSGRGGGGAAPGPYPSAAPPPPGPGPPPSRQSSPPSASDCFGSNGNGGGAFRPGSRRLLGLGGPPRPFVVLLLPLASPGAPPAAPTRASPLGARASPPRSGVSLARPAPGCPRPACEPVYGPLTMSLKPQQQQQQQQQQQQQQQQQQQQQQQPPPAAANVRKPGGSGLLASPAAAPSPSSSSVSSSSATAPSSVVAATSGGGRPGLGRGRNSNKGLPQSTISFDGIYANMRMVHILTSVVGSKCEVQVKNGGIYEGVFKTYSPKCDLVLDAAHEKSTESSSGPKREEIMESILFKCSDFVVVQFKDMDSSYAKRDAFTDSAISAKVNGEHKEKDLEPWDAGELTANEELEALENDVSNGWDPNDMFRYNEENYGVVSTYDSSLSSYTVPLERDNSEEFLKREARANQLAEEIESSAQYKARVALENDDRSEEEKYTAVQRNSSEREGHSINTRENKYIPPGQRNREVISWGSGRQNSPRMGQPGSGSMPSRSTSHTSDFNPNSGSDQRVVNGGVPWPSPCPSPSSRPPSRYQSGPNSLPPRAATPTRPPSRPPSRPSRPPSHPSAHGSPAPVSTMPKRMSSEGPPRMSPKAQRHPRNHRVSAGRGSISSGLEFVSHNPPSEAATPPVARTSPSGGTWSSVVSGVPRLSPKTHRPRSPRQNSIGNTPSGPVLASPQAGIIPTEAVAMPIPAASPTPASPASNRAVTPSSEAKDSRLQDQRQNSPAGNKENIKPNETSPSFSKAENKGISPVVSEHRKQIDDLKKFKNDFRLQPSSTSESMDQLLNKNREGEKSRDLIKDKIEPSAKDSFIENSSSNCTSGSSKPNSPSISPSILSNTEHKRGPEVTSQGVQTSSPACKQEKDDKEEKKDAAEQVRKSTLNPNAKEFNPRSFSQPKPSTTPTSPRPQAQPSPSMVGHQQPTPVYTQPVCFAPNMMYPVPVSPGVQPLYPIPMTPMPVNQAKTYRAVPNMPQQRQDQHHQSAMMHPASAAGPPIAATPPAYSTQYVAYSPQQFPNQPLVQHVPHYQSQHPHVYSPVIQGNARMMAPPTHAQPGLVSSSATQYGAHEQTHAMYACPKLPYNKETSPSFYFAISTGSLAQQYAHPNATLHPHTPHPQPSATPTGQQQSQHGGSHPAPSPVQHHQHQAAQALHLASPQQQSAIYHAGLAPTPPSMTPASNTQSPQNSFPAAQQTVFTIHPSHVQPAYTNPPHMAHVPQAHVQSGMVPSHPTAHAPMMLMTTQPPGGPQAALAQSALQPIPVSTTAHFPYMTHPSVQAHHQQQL
Type: functional
`O=C(O)c1ccc(COc2ccc3ccccc3c2/C=C2/NC(=O)N(Cc3ccc(F)cc3)C2=O)cc1` was tested, and the Potency was “inactive”. For `Cc1c(-c2ccccc2)c(=O)oc2c(CN3CCOCC3)c(O)ccc12`, the Potency was “inactive”. With `Nc1ccc(/N=N\c2ccccc2)c(N)n1` the Potency was “inactive”. For `c1cncc(-c2nnc(-c3cccnc3)nn2)c1`, the Potency was 35.5 µM (active). In the case of `O=C(CSc1nnc(NC(=O)C2CC2)s1)NCc1cccs1`, the Potency is reported as “inactive”. In the case of `O=C(NC(=S)Nc1ccc(N2CCCC2)cc1)c1ccc(F)cc1`, the Potency is reported as “inactive”. In the case of `O=C(C[C@H]1C/C=C\C[C@@H](NC(=O)OCC2c3ccccc3-c3ccccc32)C(=O)O[C@@H](c2ccccc2)CNC1=O)N[C@H](CO)Cc1ccccc1`, the Potency is reported as 31.6 µM (active). For `O=C(Cn1ncc(Cl)c(Cl)c1=O)N1CCOCC1`, the Potency was 39.8 µM (active). In the case of `COc1ccccc1N1N=C(c2cccs2)CC1c1ccccc1` (stereo not given), the Potency is reported as “inactive”. With `CCn1nc(C)c(/C=N/NC(=O)c2nc3nc(C)cc(C)n3n2)c1C` the Potency was “inactive”. For `COc1cc2c(cc1N/C=C(\C#N)c1nc(-c3ccccc3)cs1)oc1ccccc12`, the Potency was “inactive”. In the case of `O=C1c2cccc3c(O)ccc(c23)C(=O)N1Cc1ccccc1`, the Potency is reported as “inactive”. With `Cc1cc2nc3c(O)nc(S)nc3nc2cc1NC(=O)C(F)(F)F` the Potency was “inactive”. `CCOC(=O)C1CCCN(C(=O)c2ccc(Cn3c(=S)[nH]c4cc(C(=O)OC)ccc4c3=O)cc2)C1` (stereo not given) was tested, and the Potency was “inactive”. `Cc1ccc(S(=O)(=O)N2CCOCC2)cc1NC(=O)COC(=O)CNC(=O)c1ccc(C(C)(C)C)cc1` was tested, and the Potency was “inactive”. `COc1ccc(CN([C@H](CO)CC(C)C)S(=O)(=O)N(Cc2ccccc2)[C@H](CO)CC(C)C)cc1` was tested, and the Potency was 39.8 µM (active). For `CCCCn1nc(NC(=O)c2cccs2)c2cc3ccccc3nc21`, the Potency was “inactive”. In the case of `COc1ccc(C=Cc2ccc3ccccc3n2)c(OC)c1`, the Potency is reported as “inactive”. For `COc1cccc(CN=C(S)Nc2cc(C)ccc2C)c1`, the Potency was “inactive”. For `COc1ccc(-c2sc(C(=O)c3ccc(Cl)cc3Cl)cc2CC(=O)O)cc1`, the Potency was “inactive”. For `COc1cc(/C=C2\C(=N)N3N=C(S(C)(=O)=O)SC3=NC2=O)ccc1OCCOc1ccccc1C`, the Potency was “inactive”. For `Cc1oc(C(N)=O)cc1COc1ccc(C(N)=O)cc1`, the Potency was “inactive”. In the case of `CCOC(=O)C1CCCN(S(=O)(=O)c2ccc3c4c(cccc24)C(=O)N3CC)C1` (stereo not given), the Potency is reported as “inactive”. For `CN(C)C(=O)c1cccc(-c2cnc3c(NC=O)cc(-c4cccc(C(F)(F)F)c4)cn23)c1`, the Potency was 39.8 µM (active). With `O=C(Nc1ccncc1)c1ccc2ccccc2c1` the Potency was “inactive”. With `CCn1cc(C(=O)N2CCCC(N3CCN(c4cccc(C(F)(F)F)c4)CC3)C2)cn1` (stereo not given) the Potency was “inactive”. With `O=C(COc1ccc(Cl)cc1)N(Cc1cccs1)C1CCS(=O)(=O)C1` (stereo not given) the Potency was “inactive”. For `Cc1ccc(-c2nn(-c3ccccc3)cc2/C=C(\C#N)c2cccc(C#N)c2)o1`, the Potency was “inactive”. `COc1ccc(CCC(C)NCCc2ccc(Cl)cc2Cl)cc1` (stereo not given) was tested, and the Potency was 39.8 µM (active). With `COc1ccc(-c2[nH]c(-c3ccc(C)cc3)nc2SCC(=O)NCc2ccco2)cc1OC` the Potency was “inactive”. With `CCOC(=O)c1c(NC(=O)c2nn(C)cc2[N+](=O)[O-])sc(C)c1C` the Potency was “inactive”. With `Cc1ccc(Cn2ncc(Cl)c(Cl)c2=O)cc1` the Potency was 39.8 µM (active). `O=c1c2ccccc2oc2cc(NCCCN3CCOCC3)ccc12` was tested, and the Potency was “inactive”. With `COc1ccc(-c2ccc(/C=N/NC(=O)c3cccnc3)o2)c([N+](=O)[O-])c1` the Potency was “inactive”. With `COc1ccccc1CNc1nc(NCC2CC2)nc2ccsc12` the Potency was 15.8 µM (active). `Cc1cc2nc3c(=O)n(CCc4ccccc4)c(=O)[nH]c3nc2cc1N` was tested, and the Potency was “inactive”. With `COc1ccc(C2CC(c3cccs3)=NN2c2ccc(C=O)cc2)cc1` (stereo not given) the Potency was “inactive”. `CCOc1ccc2nc(NCCN=C(S)NCCCN(C)C)c(C#N)cc2c1` was tested, and the Potency was “inactive”. For `O=C(CSc1nc(-c2ccc(F)cc2)[nH]c1-c1ccc(F)cc1)Nc1ccc2c(c1)OCCO2`, the Potency was 39.8 µM (active). `Cc1cc(NC(=O)Nc2ccc(OCc3ccccc3)cc2)n(C)n1` was tested, and the Potency was “inactive”. For `O=S(=O)(Oc1ccc(Cl)cc1)c1cccc2cccnc12`, the Potency was “inactive”. In the case of `Oc1nc2ccccc2nc1-c1c[nH]c2ccccc12`, the Potency is reported as “inactive”. With `c1cc(SC2CCCCC2)cc(-c2nc3cnccn3c2NC2CCCCC2)c1` the Potency was “inactive”. `O=C(CC1C(=O)NC2CCCCC2N1C(=O)c1ccc([N+](=O)[O-])cc1)Nc1ccccc1` (stereo not given) was tested, and the Potency was “inactive”. In the case of `CCOc1ccc(OCC)c(NC(=O)CN(c2ccc(C)cc2)S(=O)(=O)c2c(C)n[nH]c2C)c1`, the Potency is reported as 35.5 µM (active). `O=C(CCCCCn1c(=S)[nH]c2ccc(N3CCOCC3)cc2c1=O)NCc1cccc(Cl)c1` was tested, and the Potency was “inactive”. For `O=C(NCc1nc2ccccc2[nH]1)C1=C[C@@H](c2ccc(Br)cc2)C[C@@H](OCCCCO)O1`, the Potency was 31.6 µM (active). With `COc1ccc(/N=c2\oc3c(OC)cccc3cc2C(=O)NCc2ccco2)c(OC)c1` the Potency was 22.4 µM (active). With `O=C(O)CC/C(=N/NC(=O)CNC(=O)Cc1ccccc1)c1ccccc1` the Potency was “inactive”. With `Fc1ccc(NC(S)=Nc2nccs2)cc1` the Potency was “inactive”. For `CC(=O)N1c2ccc(S(=O)(=O)NCCC(=O)Nc3ccc(Cl)cc3)cc2CC1C` (stereo not given), the Potency was “inactive”. For `COCCSc1ccccc1C(=O)N1CCc2ccccc21`, the Potency was “inactive”. `CCCCNc1c(-c2ccc(SC(C)CC)cc2)nc2cnccn12` (stereo not given) was tested, and the Potency was “inactive”. For `Cc1ccc(C)c(Nc2nc3nonc3nc2Nc2cccc(C)c2C)c1`, the Potency was 10 µM (active). `CC1CN(C(=O)c2cc3c(=O)n4ccccc4nc3n2C)CC(C)O1` (stereo not given) was tested, and the Potency was “inactive”. With `CC(=O)Nc1ccc(NC(=O)COC(=O)c2ccccn2)cc1` the Potency was “inactive”. In the case of `C=CCn1c(=N)c(C(=O)NCCCOC)cc2c(=O)n3cc(C)ccc3nc21`, the Potency is reported as “inactive”. `COc1cccc(NC(=O)N(Cc2cn(C)c3ccccc23)C2CCCCCC2)c1` was tested, and the Potency was 39.8 µM (active). With `O=C(Cn1c(SCCOc2ccc(Cl)cc2)nc2ccccc21)N1CCCCC1` the Potency was 39.8 µM (active). In the case of `CCOc1ccc(-c2cnc3ccccc3n2)cc1`, the Potency is reported as “inactive”. `CCOC(=O)c1cnc2ccc(C)cc2c1Nc1ccc(N(CC)CC)cc1` was tested, and the Potency was 28.2 µM (active). `CN(CC(=O)Nc1ccccc1Cl)C(=O)COC(=O)c1nc(Cl)c(Cl)c(Cl)c1Cl` was tested, and the Potency was 28.2 µM (active). `CCN(CC)c1ccc(-c2nc3cnccn3c2NC2CCCC2)cc1` was tested, and the Potency was “inactive”. For `CCn1c(=N)c(S(=O)(=O)c2ccccc2)cc2c(=O)n3ccccc3nc21`, the Potency was “inactive”. For `COn1c(=O)c(-c2ccc(F)cc2)[n+]([O-])c2ccccc21`, the Potency was “inactive”.
